Compound activity: PubChem, National Center for Advancing Translational Sciences (NCATS)
Pf growth 96h = P. falciparum growth inhibition at 96 hours | P. falciparum luciferase reporter growth, 96 h | Potency, µM (highest dose often 28.7 µM), most hits filed as inhibitors | hit rate 6.9% among 320,000; active means well fitted inhibition curve with a large enough effect; inconclusive means small, poorly fitted or top-dose-only effect, or another doubt; inactive means no such curve, though single readings can be large or run the other way
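Delayed-death screen, second-generation endpoint: infected erythrocytes, 2% hematocrit, 0.05% parasitemia final; 96 hours at 37 C, 5% CO2; luciferase detection reagent; luminescence decrease equals reduced growth.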
NS1 function inh = inhibitors of influenza NS1 protein function; Potency, µM (series often up to 46.1 µM); hit rate 0.4% among 270,000; further: actives are rising curves; nearly all actives have a fitted effect of over 50% in size
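In this qHTS, NS1 from influenza A is expressed in budding yeast, where it slows growth. Cells are switched from glucose to 2% galactose medium (pH 6.0, -URA), treated with compound, and growth recovery is read at OD600.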
RE007 growth inh = less growth of the S. pombe RE007 Vpr strain; S. pombe RE007 Vpr strain, BacTiter-Glo ATP luminescence, 24 h; Potency, µM (series often up to 92.2 µM), most hits filed as inhibitors; hit rate 0.21% among 360,000; active means well fitted falling curve with a large enough effect; inconclusive means small, poorly fitted or top-dose-only effect; inactive means no such curve, though single readings can be large or run the other way; further: nearly all actives have a fitted effect of over 50% in size
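Fission yeast strain RE007, carrying one chromosomally integrated HIV-1 vpr copy, was seeded at OD 0.01 in PMG+AL medium with 23 nL pinned compound. After 24 h at 30 °C and 99% humidity, viability was read by BacTiter-Glo luminescence.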
SARS PLpro yeast = SARS-CoV PLP inhibition in yeast. S. cerevisiae expressing SARS-CoV PLpro, growth rescue. Potency, µM (highest dose often 32.9 µM), actives largely listed as activators. hit rate 0.19% among 330,000. AID 485353; further: nearly all actives have a fitted effect of over 55% in size
Pf growth 48h = P. falciparum growth inhibition at 48 hours (one generation). P. falciparum luciferase growth in erythrocytes, 48 h. Potency, µM (doses to about 28.7 µM), usual class: inhibitors. hit rate 5.9% among 310,000. AID 504832; active means well fitted inhibition curve with a large enough effect; inconclusive means small, poorly fitted or top-dose-only effect, or another doubt; inactive means no such curve, though single readings can be large or run the other way
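Growth was read as firefly luciferase luminescence after a 48 h, 37 C, 5% CO2 exposure of compounds to reporter-bearing P. falciparum cultures (0.1% parasitemia, 2% hematocrit final) in Albumax-supplemented RPMI 1640.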
Of the large screens only hits and unclear results are named; the others gave an inactive call. Rows were chosen to be rich in hits. Some 9.5% of all compounds tested hit in one or more screens of this group. Unless noted, the call rests on the fitted dose curve.

Cc1cc2oc(C(=O)Nc3nonc3C)c(C)c2cc1Cl	Pf growth 96h 8.28µM, SARS PLpro yeast inconclusive
CCOC(=O)Cc1ccc(NC(=O)c2ccc(C(C)(C)C)cc2)cc1	Pf growth 48h 4.1µM (no result: Pf growth 96h)
O=C(NCC1CCCO1)C(c1cccs1)N(C(=O)c1ccc(-c2ccccc2)[nH]1)C1CCCC1 (configuration not stated)	Pf growth 96h inconclusive, Pf growth 48h 10.4µM
C/C(=N\NC(=O)C1COc2ccccc2O1)c1ccccn1 (configuration not stated)	Pf growth 96h 2.6µM, RE007 growth inh inconclusive, Pf growth 48h 2.6µM
CC(Oc1ccc(Cl)cc1)C(=O)Nc1cccc(S(=O)(=O)N2CCOCC2)c1 (configuration not stated)	Pf growth 96h 10µM, Pf growth 48h inconclusive (no result: NS1 function inh)
S=C(Nc1ccccc1)Nc1ccc(OCc2ccc(Cl)cc2Cl)cc1	Pf growth 96h inconclusive, Pf growth 48h 5.9µM
CCc1cc(Cl)c(OC)c(C(=O)NC[C@@H]2CCCN2CC)c1O	none (no result: Pf growth 96h, NS1 function inh, SARS PLpro yeast, Pf growth 48h)
O=C1CC(N2CCC(O)(c3ccc(Cl)cc3)CC2)C(=O)N1Cc1ccc(N2CCCC2=O)cc1 (configuration not stated)	Pf growth 48h 9.28µM (no result: Pf growth 96h)
CCN(C(=O)N1CCOCC1)c1ccccc1C	Pf growth 96h 6.6µM
COc1ccc(C)cc1NC(=O)CN(C)S(=O)(=O)c1ccc2c(c1)CC(C)N2C(C)=O (configuration not stated)	Pf growth 96h 7.4µM
COc1ccc(CN2C(=O)C(CC(C)C)Nc3ncnc(N4CCN(c5ccccc5)CC4)c32)cc1 (configuration not stated)	Pf growth 96h 12µM, Pf growth 48h 2.6µM (no result: NS1 function inh)
CCOc1cc(/C=N/Nc2nc(C)cc(=O)[nH]2)ccc1O	Pf growth 48h inconclusive
CC1Cc2ccccc2N1C(=O)CCS(=O)(=O)c1ccc2c(c1)NC(=O)CS2 (configuration not stated)	none
Cc1oc2c(CN3CCCC3)c(O)ccc2c(=O)c1-c1ccccc1	Pf growth 96h 12µM, Pf growth 48h inconclusive
COc1ccccc1-n1c(CNc2c(C)cccc2C)nnc1SCC(=O)N1CCOCC1	Pf growth 96h 12µM
Cc1ccc(CSCCNS(=O)(=O)c2ccccc2)cc1	Pf growth 96h 1.5µM
COc1cccc(CN2CCC(n3nccc3NC(=O)CCOc3ccccc3)CC2)c1	Pf growth 96h 3.29µM, Pf growth 48h inconclusive
COc1cc2cc(C(=O)NC(C)c3cccc4ccccc34)c(N)nc2cc1OC (configuration not stated)	none (no result: Pf growth 96h, NS1 function inh, SARS PLpro yeast, Pf growth 48h)
O=C(O)C1CCN(S(=O)(=O)c2ccc(N3CCOCC3)c([N+](=O)[O-])c2)CC1	none
COc1cc(/C=C2\SC(=Nc3ccccc3)N(CCc3c[nH]c4ccccc34)C2=O)ccc1OC(C)C(=O)O (configuration not stated)	Pf growth 96h 5.22µM, NS1 function inh inconclusive, Pf growth 48h 10.4µM
Cc1cc(C)c(C(=O)CSc2nnc(-c3cccnc3)n2C)c(C)c1	Pf growth 48h 11.7µM (no result: Pf growth 96h)
CN(C)CCCNC(=O)C1(O)c2cc(Br)ccc2NC(=O)N1c1ccc(Cl)cc1 (configuration not stated)	Pf growth 96h inconclusive
COCCN(C(=O)COC(=O)c1c(NC(C)=O)sc(C)c1C)c1c(N)n(Cc2ccccc2)c(=O)[nH]c1=O	Pf growth 96h 10µM, Pf growth 48h inconclusive (no result: NS1 function inh)
CSc1ccc(CN2CCC(n3nccc3NC(=O)C3CCOC3)CC2)cc1 (configuration not stated)	none
O=C(c1cc2nc(-c3ccccc3)cc(C(F)(F)F)n2n1)N1CCN2CCCC2C1 (configuration not stated)	Pf growth 96h inconclusive, Pf growth 48h inconclusive
COc1ccc2cc(/C(C)=N/NC(=S)Nc3cc(S(=O)(=O)N4CCOCC4)ccc3N3CCOCC3)ccc2c1	Pf growth 96h inconclusive, Pf growth 48h 1.5µM (no result: RE007 growth inh)
Cc1c(CCOC(=O)c2ccc(Cl)cc2Cl)sc[n+]1CC(=O)c1ccccc1	none (no result: Pf growth 96h, NS1 function inh, Pf growth 48h)
CN(Cc1ccccc1)C1=CC(=[N+]2CCCCC2)CC(C)(C)C1	Pf growth 96h 0.33µM, NS1 function inh inconclusive, Pf growth 48h 0.37µM
CCC(c1nnnn1Cc1ccccc1)N(Cc1ccco1)Cc1cc2cc(OC)ccc2[nH]c1=O (configuration not stated)	Pf growth 48h inconclusive
COc1ccc(S(=O)(=O)CCC(=O)N2c3ccccc3CC2C)cc1 (configuration not stated)	none
C[C@]12CCC(=O)C[C@@H]1CC[C@@H]1[C@@H]2CC[C@]2(C)[C@@H](C(=O)COC(=O)CCC(=O)O)CC[C@@H]12	none
COc1ccc(S(=O)(=O)Oc2ccccc2C(=S)N2CCOCC2)cc1	Pf growth 96h inconclusive (no result: RE007 growth inh)
CCOc1ccc(CCNC(=O)C(C)n2nc(C)c3c(C)n(-c4ccccc4)nc3c2=O)cc1 (configuration not stated)	Pf growth 96h 13µM, SARS PLpro yeast inconclusive, Pf growth 48h inconclusive
O=C(Nc1ccc(O)c(-c2nc3ccccc3o2)c1)C1(c2ccccc2)CCCC1	NS1 function inh inconclusive, Pf growth 48h 14.7µM
CC(C)C[C@H]1CN(CCCC[C@H]2CNC(=O)C(=O)N2CCc2ccccc2)C(=O)C(=O)N1CCC1CCCCC1	none (no result: Pf growth 96h, NS1 function inh, SARS PLpro yeast, Pf growth 48h)
C=C1CC2C3C=C(C)C4=CC(=O)CCC4(C)C3CCC2(C)[C@@]1(OC(C)=O)C(C)=O (some centres not stated)	Pf growth 96h 10.7µM, Pf growth 48h inconclusive (no result: NS1 function inh, RE007 growth inh, SARS PLpro yeast)
O=C(Nc1ccccc1)C1=C[C@@H](c2csc3ccccc23)C[C@@H](OCc2ccc(CO)cc2)O1	Pf growth 96h 9.3µM, Pf growth 48h inconclusive
Cc1ccc(-n2c(Cc3cccn3C)nnc2SCC(N)=O)cc1	none
COc1ccc(NC(=O)c2cc(C3CCCCN3C(=O)CCCc3ccccc3)on2)c(C)c1 (configuration not stated)	none (no result: Pf growth 96h, NS1 function inh, SARS PLpro yeast, Pf growth 48h)
Cc1ccccc1N(CC(=O)O)S(C)(=O)=O	Pf growth 96h inconclusive
N#CC(=C(\N)Sc1ccccc1N)/C(C#N)=C(/N)Sc1ccccc1N	none (no result: Pf growth 96h, RE007 growth inh, SARS PLpro yeast, Pf growth 48h)
NS(=O)(=O)c1ccc(NC(=O)CSc2nnc3n2CCCCC3)cc1	none (no result: Pf growth 96h, NS1 function inh, Pf growth 48h)
Cc1cccc(CN(C)C[C@H]2OCc3cnnn3CCCC(=O)N([C@H](C)CO)C[C@@H]2C)c1	none (no result: Pf growth 96h, NS1 function inh, SARS PLpro yeast, Pf growth 48h)
Cc1cccc(Cn2nc(C(C)(C)C)cc2C(=O)Nc2ccc(F)cc2)c1	Pf growth 96h 9.3µM, Pf growth 48h 10µM
O=c1c(Oc2ccccc2Br)c(C(F)(F)F)oc2c(CN3CCCC3)c(O)ccc12	Pf growth 96h 2.1µM, Pf growth 48h 10µM
COc1cc(/C=C/C(=O)c2ccc(NS(=O)(=O)c3ccc(C)cc3)cc2)ccc1OC(F)F	Pf growth 96h inconclusive, Pf growth 48h 14.7µM
Cc1nnc(NC(=O)CSCc2cc(=O)c3ccccc3[nH]2)s1	none (no result: NS1 function inh, RE007 growth inh)
COC(=O)CN(c1ccc(C(C)C)cc1)S(=O)(=O)c1c(C)[nH]c(=O)[nH]c1=O	Pf growth 96h 9.28µM (no result: Pf growth 48h)
